# In PubChem BioAssay (EPA / NIEHS):
# Values joined by “and” are separate entries in the source; they are usually repeats but may differ in a detail not shown here. Identical values can stand only once. A structure can be active in one record and inactive in another. Active and inactive are the calls of the source. Rule for the calls: active = hit-call score of the fitted dose curve at least 0.9, where 1 is the maximum; inactive = score below 0.9.
# Assay: CCTE_Shafer_MEA_dev_per_burst_interspike_interval: CCTE's Neural Network Formation Assay for Burst Interspike Interval, Shafer Lab (AID 2284044);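 note: mean spike spacing inside bursts as AUC over recordings on days 5 7 9 12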;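 for AC50: potency for a decrease of within-burst interspike interval below DMSO level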
# Description: CCTE_Shafer_MEA_dev assay is conducted using Axion Biosystems 48 well microelectrode array (MEA) plates and Maestro recording system. Each well of the MEA plate contains a grid of 16 microelectrodes embedded in the culture surface. Electrically active cells, such as neurons, can be cultured over the electrodes, and electrical activity in these cells can be recorded extracellularly. The spontaneous firing of neurons is captured from each electrode on a microsecond timescale providing both temporally and spatially precise data. […] The CCTE_Shafer_MEA_dev assay uses primary cultures of rat cortical neurons. Recordings are made on days post-plating 5, 7, 9 and 12. As these cultures mature over time, neural networks develop functional activity and form cohesive networks in which electrical activity can be highly coordinated. CCTE_Shafer_MEA_dev_per_burst_interspike_interval is 1 of 19 assay components of the CCTE_Shafer_MEA_dev assay. It measures the average time interval between spikes (action potential firings) within a single-electrode burst (temporally-clustered group of spikes) during a recording in a microelectrode array (MEA) using Axion Biosystems Maestro 768 channel amplifier with the AxIS adaptive spike detector. The mean inter-spike interval within bursts is averaged across the actively bursting electrodes to report a well-mean value. To collapse across multiple recordings made on days post-plating 5, 7, 9 and 12, the trapezoidal area-under-the-curve of the component is calculated.Data from the assay component CCTE_Shafer_MEA_dev_per_burst_interspike_interval was analyzed into 1 assay endpoint. This assay endpoint, CCTE_Shafer_MEA_dev_per_burst_interspike_interval, was analyzed in the negative analysis fitting direction relative to DMSO as the negative control and baseline of activity. Using a type of functional reporter, gain or loss-of-signal activity can be used to understand electrical activity.
# On the day prior to culture, each well was coated thoroughly with 150 uL of 0.05% polyethyleneimine (PEI, Sigma Cat P3143) in 50 mM HEPES (Sigma Cat H7523) at a pH of 8. The plate was incubated at 37C for one hour. PEI was rinsed out with 500 uL of sterile water three times. Plates were stored at 4C until the day of culture. This culture was plated at a seeding density of 1.5 x 10^5 cells/well on a 48-well MEA plate, prepared as described above. Cells were administered via a 25 uL media/laminin ([…]; Sigma Cat L2020-1MG) drop directly onto the microelectrode array, as adding the cells with the laminin results in better attachment than pre-coating with laminin. After 2 hours, an additional 475 uL of cortical media was added and the cells returned to the incubator. Exposure starts at day 0 of plating and is continued over twelve days of network development until the experiment is terminated. Cells are fed with fresh medium on DIV 5 and 9, following the recordings on those days. The entire volume of media in the well is exchanged and any vehicle or compound treatment is renewed. Complete details are found in OP-NHEERL/ISTD/SBB/TJS/2015-03-r0 (available on request, email shafer.tim@epa.gov). Measurement of the electrical activity is non-invasive, and recordings can be made from the same plate over multiple different days of the culture. In cortical neurons, this allows for the measurement of extracellular action potentials over the period during which networks form in the MEA plate.
SMILES,outcome,AC50
O=C(O)C(F)(F)C(F)(F)C(F)(F)C(F)(F)C(F)(F)C(F)(F)C(F)(F)C(F)(F)C(F)(F)C(F)(F)F,inactive,–
Cn1sc(Cl)cc1=O,–,7.73 µM (active)
O=C1C2(Cl)C3(Cl)C4(Cl)C(Cl)(Cl)C5(Cl)C3(Cl)C1(Cl)C5(Cl)C24Cl (configuration not stated),–,10 µM (active)
CCOP(=S)(OCC)Oc1nc(Cl)c(Cl)cc1Cl,inactive,15.7 µM (active) and 5.07 µM (active)
ClC1(Cl)C2(Cl)C3(Cl)C4(Cl)C(Cl)(Cl)C5(Cl)C3(Cl)C1(Cl)C5(Cl)C24Cl (configuration not stated),–,1.58 µM (active)
O=C(O)C(F)(F)C(F)(F)C(F)(F)C(F)(F)C(F)(F)C(F)(F)F,inactive,–
CC(=O)[O][Hg][c]1ccccc1,–,0.0154 µM (active)
CCC(=O)C(CC(C)N(C)C)(c1ccccc1)c1ccccc1 (configuration not stated),–,6.65 µM (active)
C=C(C)C(=O)[O][Sn]([CH2]CCC)([CH2]CCC)[CH2]CCC,–,0.0336 µM (active)
COP(=O)(OC)O/C(=C\Cl)c1cc(Cl)c(Cl)cc1Cl,inactive,–
CC(C)(C)c1cc(O)ccc1O,inactive,–
